58 compounds from PubChem BioAssay AID493098 (Sanford-Burnham Center for Chemical Genomics, 2011) can be followed below.

Values joined by “and” are separate entries in the source; they are usually repeats but may differ in a detail not shown here. Equal values may be shown once. Hit rate of the full screen: of about 340,000 compounds, about 1,700 (0.5%) were called active. Only a selection was taken, and actives are over-represented in it overall. Unmarked numbers belong to inactive results.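 How the source made its calls: active means compounds whose inhibition of the agonist-driven luminescence signal at 20 µM reaches about 50% (limit read from the data); inactive means the rest.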

Chain of C-C chemokine receptor type 6 (Homo sapiens) (P51684 whole entry, looked up): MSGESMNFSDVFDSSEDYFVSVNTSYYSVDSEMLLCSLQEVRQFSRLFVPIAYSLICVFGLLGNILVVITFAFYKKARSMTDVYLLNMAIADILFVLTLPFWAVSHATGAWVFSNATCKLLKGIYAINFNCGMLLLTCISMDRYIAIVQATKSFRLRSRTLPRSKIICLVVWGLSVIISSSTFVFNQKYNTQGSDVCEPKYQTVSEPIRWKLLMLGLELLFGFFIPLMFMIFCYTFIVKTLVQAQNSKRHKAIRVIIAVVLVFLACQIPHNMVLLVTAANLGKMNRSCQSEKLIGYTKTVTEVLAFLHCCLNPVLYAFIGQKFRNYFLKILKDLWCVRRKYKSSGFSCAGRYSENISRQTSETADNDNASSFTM

The experiment has as its target C-C chemokine receptor type 6 (Homo sapiens) (UniProt P51684). Description: blockers of CCL20-driven beta-arrestin recruitment to CCR6 – cell-based, CHO-K1, luminescence, uHTS, primary screen (AID 493098).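 Further: cells stimulated with CCL20 at 14 nM final; plate controls were DMSO with CCL20 for no effect and DMSO without agonist for full effect.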 The conditions noted are these: CHO-K1 CCR6 PathHunter beta-arrestin, CCL20-stimulated, at 20 µM, stronger effect = higher value. (In general: Recruitment of arrestin is a read-out of receptor activation apart from second messengers.)
`S=c1[nH]nc(/C=C/c2ccccc2)o1`: the inhibition (usually the change of the read-out against control, counted positive when it falls) is -11.1%.

For `CCOC(=O)C1CCCN(C(=O)/C=C/c2ccc(OC)cc2)C1` (stereo not drawn), the inhibition is 6.92%.

On to `CCN(CC)C(=O)c1nc[nH]c1C(=O)N(C)Cc1ccccc1`, for which the inhibition was 9.33%.

On to `Cc1cccc(N2C(=O)CC(SC(N)=Nc3ccccc3)C2=O)c1` (stereo not drawn), for which the inhibition is 5.48%.

With `O=C1/C(=C\c2ccc([N+](=O)[O-])cc2)CS(=O)(=O)C/C1=C/c1ccc([N+](=O)[O-])cc1`, the inhibition was 102% (active).

As to `Cc1nc2nc(SCC(=O)Nc3cccc(F)c3)[nH]c2cc1Br`, the inhibition was -8.14%.

Regarding `O=C(/C=C/Sc1ncn[nH]1)c1ccc(Cl)cc1`, the inhibition is 31.6%.

As for `CC(C)N(Cc1ccccc1)C(=S)Nc1ccc(OC(F)F)cc1`, the inhibition is 18.4%.

For the compound `COc1ccc(C(=O)NCc2ccccc2C)cc1S(=O)(=O)NC1CCCC1`, the inhibition is 2.68%.

For `O=C1c2cccnc2C(Nc2ccc(S(=O)(=O)N3CCCCCC3)cc2)N1Cc1ccccc1` (stereo not drawn), the inhibition is 5.72%.

Regarding `CC(=O)c1sc(N/N=C\c2ccc(C)cc2)nc1C`, the inhibition is 20.1%.

For `Cc1cccc(N(C)C(=O)c2cc(S(=O)(=O)N3CCCCC3)c[nH]2)c1`, the inhibition is -9.41%.

Turning to `C/C(N)=C(\C#N)C(=O)NCCc1ccccn1`, the inhibition was 4.85%.

Turning to `COc1cccc(OC)c1C(=O)NC(=S)Nc1ccc(N2CCOCC2)c(Cl)c1`, the inhibition was 8.18%.

Consider `O=C(CSc1cccc2cccnc12)N/N=C/c1cccnc1`, for which the inhibition is 61.7% (active).

As for `COc1ccc(NC(=O)COC(=O)c2ccc(NS(=O)(=O)/C=C/c3ccccc3)cc2)cc1`, the inhibition was 21.3%.

Turning to `Cc1cc(Cl)nc(NC(=O)Nc2cccc(Cl)c2)n1`, the inhibition is 16%.

On to `CCCC1CCC(=NNC(=S)NCCc2ccccc2)CC1` (stereo not drawn), for which the inhibition was 54.4% (active).

Turning to `CCOc1ccc(S(=O)(=O)N2CCCCC2)cc1NC(=O)CN1CCCC1c1cccs1` (stereo not drawn), the inhibition was 13.2%.

Take `O=C(NC(Nc1nc2ccc([N+](=O)[O-])cc2s1)(C(F)(F)F)C(F)(F)F)c1ccccc1`: the inhibition was 34.6%.

In the case of `O=C(N/N=C/c1cc(Cl)cc([N+](=O)[O-])c1O)C(O)(c1ccccc1)c1ccccc1`, the inhibition was 54.2% (active).

With `CCN(CC)CCCN=Cc1c(O)n(-c2ccc(C)cc2)c(=O)c2ccccc12`, the inhibition is 6.64%.

Turning to `C=CCn1c(P(C)(=O)O)nc2ccccc21`, the inhibition was 2.22% and 1.13%.

Turning to `O=[N+]([O-])c1ccc(N=NNc2ccc([N+](=O)[O-])cc2)cc1`, the inhibition is 58.2% (active).

Take `Cc1cccc(C)c1N1CCN(S(=O)(=O)N2CCCCC2)CC1`: the inhibition was 18.8%.

`CN(CC(=O)O)C(=O)c1ccccc1`: the inhibition was -10.2%.

Consider `CCC(=C/c1sc2ccc3ccccc3c2[n+]1C)/C=C1\Sc2ccc3ccccc3c2N1C`, for which the inhibition was 66.6% (active).

In the case of `COc1cccc(/C=C2/SC(=S)N(CC(=O)NC3C=CS(=O)(=O)C3)C2=O)c1` (stereo not drawn), the inhibition was -8.12%.

For `CC(C)[C@H](NC(=O)N1CCn2c1nc1ccccc12)C(=O)NCCc1ccccc1`, the inhibition was 20.7%.

`O=C(NC(=S)Nc1ncccn1)c1ccccc1Br`: the inhibition was 1.75%.

Turning to `Cc1ccccc1N1C(=O)C2ON(c3ccccc3)C(c3ccncc3)C2C1=O` (stereo not drawn), the inhibition is -6.39%.

Regarding `CC(C)OC(=O)CN1C(=O)C(=O)c2ccccc21`, the inhibition was 108% (active).

For the compound `Cc1ccc(S(=O)(=O)N2CCN(C)CC2)cc1`, the inhibition is 13.6%.

As to `CN(C)C(=S)N=c1ssc(=S)n1Cc1ccco1`, the inhibition was 59.8% (active).

With `Cc1c(O)c(C)c2c(c1O)C(=O)C[C@@H](c1ccccc1)O2`, the inhibition was 14.4%.

In the case of `Nc1ccc(SCCN2C(=O)c3ccccc3C2=O)cc1`, the inhibition was -6.02%.

As to `Cc1cc(C)cc(OCC(=O)NNC(=O)CCN2C(=O)c3ccccc3C2=O)c1`, the inhibition is 10.7%.

Turning to `COC(=O)C1=C(C)N(C)C(C)=C(C(=O)OC)C1c1cccc(Br)c1`, the inhibition is 36.4%.

With `CSCCC(NC(=O)COc1ccccc1)C(=O)OCC(=O)c1cc2ccccc2o1` (stereo not drawn), the inhibition was 59.6% (active).

With `O=C(NC1=CC(=O)c2ccccc2C1=O)c1ccccc1`, the inhibition is 83% (active).

With `Cc1ccc(Oc2ccc3c(c2)C(=O)N(c2cccc4cccnc24)C3=O)cc1`, the inhibition is 8.43%.

For `S=C(NN=C1CCN(Cc2ccccc2)CC1)NC1CCCCC1`, the inhibition is 21.4%.

On to `CCC(C)N(C(=O)Cn1nc(C)c([N+](=O)[O-])c1C)C1CCS(=O)(=O)C1` (stereo not drawn), for which the inhibition is -5.11%.

Turning to `CCOc1ccc(NC(=O)c2nc(SCC)ncc2Cl)cc1`, the inhibition is 3.21%.

On to `CCOc1ccc(C(=O)NC(=S)Nc2ccc(NC(=O)C(C)C)cc2)cc1[N+](=O)[O-]`, for which the inhibition is 28.1%.

Regarding `O=C(NNc1cc(Cl)ccc1Cl)c1cccnc1Cl`, the inhibition is 13.2%.

Turning to `O=C(CSc1ccc2nnc(-c3ccccc3)n2n1)N1CCCc2ccccc21`, the inhibition was -9.56%.

In the case of `COc1ccc(OC)c(CCNC(=O)c2nn(C)c3c2CS(=O)(=O)c2ccccc2-3)c1`, the inhibition was 9.14%.

On to `Cc1ccc(NC(=S)Nc2ccc(F)cc2)cc1`, for which the inhibition is -4.89%.

For `O=C(Cc1ccccc1)N1N=C(c2ccncc2)CC1(O)C(F)(F)F` (stereo not drawn), the inhibition was 6.09%.

On to `Cc1cc(NC(=O)CCC(=O)N(Cc2ccccc2)C(C(=O)NC2CCCC2)c2ccc(C)o2)no1` (stereo not drawn), for which the inhibition was 7.11%.

As to `CCCCS(=O)c1snnc1C` (stereo not drawn), the inhibition is 4.33%.

As for `COC(=O)c1cccc(N(C(=O)CNC(=O)c2cccs2)C(C(=O)NCC2CCCO2)c2ccc(OC)c(OC)c2)c1` (stereo not drawn), the inhibition is -0.67%.

With `CC(=O)c1sc(N/N=C/c2ccc(C(C)C)cc2)nc1C`, the inhibition was -0.42%.

Take `CN(O)C(=S)c1ccccc1`: the inhibition was 95.7% (active).

With `C/C(=N\NC(=O)Cc1ccc(Cl)cc1)c1ccccn1`, the inhibition is 102% (active).

In the case of `COC(=O)c1ccc([C@@H](O)[C@H](C)C(=O)CC(=O)OC(C)(C)C)cc1`, the inhibition is 0.65%.

On to `CCn1c(=O)c2ccccc2n(CC(=O)N2CCCc3ccccc32)c1=O`, for which the inhibition was 9.45%.
